The record followed here is PubChem BioAssay AID1578 (Sanford-Burnham Center for Chemical Genomics, 2009).

“And” between values parts separate entries of the source, which are not always exact repeats. Equal values may be shown once. The whole screen tested about 290,000 compounds, of which about 3,000 (1%) were called active. No stated cut-off is given here; in the data, active means inhibition mostly above about 36% (no sharp cut-off); inactive means mostly below about 34%. The sample as a whole holds a higher share of actives than the screen did.

A short description of the test: inhibition of NOD1-driven NF-kB reporter – cell-based, luminescence, uHTS, primary screen (AID 1578).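 Further: HEK-293T reporter cells stimulated with the NOD1 agonist gamma-tri-DAP.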 To be noted: NOD1-driven NF-kB luciferase reporter cells, at 4 µM, stronger effect = higher value. In general terms: Reporter assays use an easily measured gene product as a stand-in for the process of interest.
Take `Cc1ccc(-c2nnn(CC(=O)N(Cc3ccccc3F)C(C(=O)NC3CCCC3)c3ccncc3)n2)o1` (configuration not stated): the inhibition is -44.1% (inactive).

Consider `CC(C)Nc1ncnc2ccc(Br)cc12`, for which the inhibition is 87.6% (active). Consider `COc1ccc(CNC(=O)Cc2cn(C)c3ccccc23)c(OC)c1`, for which the inhibition was -7.1% (inactive). Under `COc1cccc(Nc2nc(N)nc(CCl)n2)c1` stands -7.5% (inactive); under `O=C(CNC(=O)c1ccco1)NCCCc1ccccc1`, 17.4% (inactive). The same measure for `O=C(CCS(=O)(=O)c1cc2c(cc1Cl)NC(=O)CO2)NCc1ccccc1`: 95% (active); for `Cc1nc2ccccn2c1C(=O)N=Nc1c(O)[nH]c2ccccc12`: 11.6% (inactive). The same measure for `Cc1nn(Cc2ccccc2)c(C)c1NC(=O)c1cc2nc(-c3ccco3)cc(C(F)(F)F)n2n1`: -2% (inactive); for `COC(=O)c1cc(-c2ccc(F)cc2)n(-c2ccccc2)n1`: -3.9% (inactive); for `Cc1ccc(CCNC(=O)CN(C)S(=O)(=O)c2ccc3c(c2)n(C)c(=O)c(=O)n3C)cc1`: -2.1% (inactive). With `COc1ccc(-c2nc(N3CCC(C)CC3)[nH]c(=O)c2C#N)cc1`, the inhibition was 73.1% (active). On to `C=C1CCC[C@]2(C)C[C@H]3OC(=O)C(CN4CCOCC4)[C@H]3C[C@@H]12` (some centres not stated), for which the inhibition is 2.5% (inactive).

As for `CC1CC(=O)C2=C(C1)Nc1ccccc1N=C2` (configuration not stated), the inhibition was 11.1% (inactive). Consider `CCCCCCCN1C2=NCCN2c2ccccc21`, for which the inhibition was 35.9% (active). Regarding `Cc1nc2cc(NC(=O)c3ccc(Br)s3)ccc2s1`, the inhibition was -42.5% (inactive). Under `O=[N+]([O-])c1cc(Cl)cc(/C=N/Nc2nc3ccccc3s2)c1O` stands 1.6% (inactive); under `Cc1cc2oc(=O)cc(C)c2cc1NC(=O)CCC(=O)O`, -10.8% (inactive). The same measure for `O=C(/C=C/c1ccc([N+](=O)[O-])cc1)Nc1ncc([N+](=O)[O-])s1`: 54.9% (active). The same measure for `N#C/C(=C\C=C\c1ccccc1)C(=O)N1CCCC1`: 23.1% (inactive).

`CN(CCCN1CCOCC1)C(=O)c1cc(COc2cccc(C(F)(F)F)c2)on1`: the inhibition is -8.6% (inactive). `COc1cccc(/C=C(/C#N)c2ccc(Cl)cc2)c1OCc1cccc(C(=O)O)c1`: the inhibition was 14.4% (inactive).

For the compound `O=C(C#Cc1cccc([N+](=O)[O-])c1)c1ccccc1`, the inhibition is 55.8% (inactive). Regarding `N#Cc1ccc(-c2nc3ccccc3nc2-c2ccccc2)cc1C#N`, the inhibition was 1.3% (inactive). Regarding `Cc1cc(C)c2[nH]c(O)c(N=NC(=S)NCC3CCCO3)c2c1` (configuration not stated), the inhibition is -5.7% (inactive). For the compound `Cc1ccc(-c2nc3[nH]c(=O)cc(NC(=O)c4cccs4)n3n2)cc1`, the inhibition is -1.6% (inactive). Consider `O=C(Nc1ccccn1)c1ccc2ccccc2c1O`, for which the inhibition was -61.1% (inactive).

For `O=C(CSc1nc2ccccc2s1)NC1CCCC1`, the inhibition was 9.6% (inactive).

Turning to `COc1ccccc1/C(O)=C(\C#N)c1nc2ccccc2[nH]1`, the inhibition was 5.5% (inactive). For the compound `CC(Sc1nc(-c2ccccc2)cc(C(F)(F)F)n1)C(=O)N1CCC(C(N)=O)CC1` (configuration not stated), the inhibition was 62.8% (active).

Take `CC1(C)CC(=O)c2sc(NC(=O)c3ccccc3)nc2C1`: the inhibition is -45.6% (inactive). Under `Cc1cc(C(=O)COC(=O)CN(C)S(=O)(=O)c2ccc(Cl)cc2)c(C)n1CC1CCCO1` (configuration not stated) stands -12.3% (inactive); under `COc1cccc(/C=N/c2oc(-c3ccccc3)cc2C#N)c1O`, -11% (inactive); under `C=CCOc1ccccc1C(=O)/C=C1/C(=O)Nc2ccccc21`, 37.3% (active).

`COc1ccc(C(=O)Nn2c(SCC(=O)NCC3CCCO3)nc3ccccc3c2=O)cc1` (configuration not stated): the inhibition was 64.6% (active). Take `CC1(C)CC(=O)C(C2=NC(C)(C)Cc3ccccc32)=C(O)C1`: the inhibition is -9.1% (inactive).

As for `O=C(Nc1ccc(Br)cc1)c1cccc(N2C(=O)C3C4CCC(C4)C3C2=O)c1` (configuration not stated), the inhibition was 11.1% (inactive). As for `Cc1ccc(-c2nnc(OCc3cccnc3)c3ccccc23)cc1`, the inhibition was -11.3% (inactive). As for `CC(C)Cn1c(SCC(=O)N2CCCc3ccccc32)nc2ccccc2c1=O`, the inhibition was -2.1% (inactive).

For `Cc1ccc(C)c(OCC(=O)Nc2nc3ccc([N+](=O)[O-])cc3s2)c1`, the inhibition is -16.9% (inactive).

On to `CCc1nc(SCC(=O)N2CCCc3ccccc32)c2oc3ccccc3c2n1`, for which the inhibition is 0.5% (inactive). Under `CC(C)CC(=O)Nc1ncc([N+](=O)[O-])s1` stands 3.6% (inactive); under `CCn1c(SCC(=O)N/N=C(\C)c2ccncc2)nnc1-c1ccccc1`, 58.5% (active); under `CC(C)Cc1ccc(C(C)C(N)=NCCc2ccccc2)cc1` (configuration not stated), -10.4% (inactive). Take `CCCC(=O)C1=C(O)C(C(=O)OC)C(C)(C)CC1=NCCCCCC(=O)O` (configuration not stated): the inhibition is -12.1% (inactive). As for `Clc1cccc(Nc2ncnc3ccc(Br)cc23)c1`, the inhibition was 11.7% (inactive). The same measure for `COc1ccccc1OC(=O)Cc1cccc2ccccc12`: 63.8% (inactive); for `CC(CCc1ccccc1)NC(=O)Cn1cccc1C(=O)c1ccccc1` (configuration not stated): -9.7% (inactive).

Take `COc1ccccc1NS(=O)(=O)c1cc(NC(=O)c2cc(=O)[nH]c3ccccc23)ccc1N1CCOCC1`: the inhibition is 0.5% (inactive). Turning to `CCSc1nc2ccc(OC)cc2cc1C#N`, the inhibition was -45.3% (inactive). For the compound `CCN=C1NN=C(c2cc(C)n(CCc3ccccc3)c2C)CS1`, the inhibition was -15% (inactive). Under `COc1ccc2nccnc2c1[N+](=O)[O-]` stands -0.6% (inactive); under `COc1ccccc1NC(=S)NC(=O)/C=C/c1ccco1`, -34.4% (inactive). For `CCNC(=S)N/N=C1\C(=O)c2cccc3cccc1c23`, the inhibition was 47.8% (inactive). The same measure for `CC1CCN(c2ccc(-c3cccs3)nn2)CC1`: 31.4% (active); for `Cc1ccc2nc(NC(=O)COC(=O)c3ccccn3)sc2c1`: -22% (inactive). In the case of `Cc1ccc(C(=O)CCNc2ccc(Cl)cc2)o1`, the inhibition is -29.8% (inactive). Under `CC(=O)CCSc1ncnc2sc(-c3ccccc3)cc12` stands -75.9% (inactive); under `CC1CCc2nc(NC(=O)C3CC3)sc2C1` (configuration not stated), -43.5% (inactive); under `O=C(Nc1ccc(-c2n[nH]c(=S)o2)cc1)c1ccccc1Cl`, -4.7% (inactive). `CC(C)NC(=O)c1ccc(COc2ccc(C(C)(C)C)cc2)o1`: the inhibition is 29.6% (active). Under `Nc1nonc1C(=O)N/N=C/c1ccc(-c2cccc([N+](=O)[O-])c2)o1` stands 5.4% (inactive). Regarding `COC(=O)C(Cc1c[nH]c2ccccc12)NC(=O)c1cccs1` (configuration not stated), the inhibition was -7.6% (inactive). Under `Cc1cc2cc(C)c(NCCNC(=O)c3ccccc3Cl)nc2cc1C` stands -21.1% (inactive); under `C/C(COc1ccccc1)=N\NC(=O)c1nnn(-c2nonc2N)c1CSc1ccccc1`, -2.2% (inactive). Turning to `O=C(Cn1ncc(Cl)c(Cl)c1=O)N1CCN(Cc2ccccc2)CC1`, the inhibition was 84.9% (active).

As to `COc1ccc(C(C(=O)NCC2CCCO2)N(C(=O)CNC(=O)c2cccs2)c2ccc(C)cc2)cc1OC` (configuration not stated), the inhibition was 4.3% (inactive). As for `O=C(O)c1ccc(S(=O)(=O)NCC2CCCCC2)cc1`, the inhibition was -9.7% (inactive). The same measure for `CCCC(=O)NC(=S)Nc1cccc(NC(=O)c2ccccc2Cl)c1`: -18.6% (inactive); for `CCOc1cc(NC(=O)CCl)c(OCC)cc1NC(=O)CCl`: 71.2% (active). As to `O=C(Nc1cccc(O)c1)c1ccc([N+](=O)[O-])cc1Cl`, the inhibition was -22.7% (inactive). Regarding `Cc1ccc2nc(-c3ccc(NC(=O)c4cccnc4)cc3)oc2c1`, the inhibition was 58.7% (active).

In the case of `CCOc1ccccc1C(=O)N(Cc1sccc1C)C1CCS(=O)(=O)C1` (configuration not stated), the inhibition was -17.4% (inactive).

Regarding `O=C(Nc1ncccc1Cl)c1ccccc1F`, the inhibition is -31.4% (inactive). For the compound `COc1ccc(CNCCC(c2ccccc2)c2ccc(OC(C)C)cc2)cc1OC` (configuration not stated), the inhibition is -3.1% (inactive). Under `Cc1ccccc1NC(=O)c1c(-c2ccccc2)noc1C` stands -7.9% (inactive); under `O=C1CCCN1CCC(=O)N1CCCC(Nc2ccc(F)c(F)c2)C1` (configuration not stated), -39.2% (inactive). Under `CCCc1nc2c([nH]1)c(=O)n(C)c(=O)n2C` stands -7.1% (inactive).

In the case of `COC(=O)[C@@]1(Cc2ccccc2)[C@@H]2C(=CC(=O)[C@H]2CC(=O)C(=O)N(C)C)CN1C(=O)c1ccccc1`, the inhibition was 47.7% (inactive). As for `CCCCCCN1C=CC(=C2C(=O)c3ccccc3C2=O)C=C1`, the inhibition was 80.8% (active). With `O=C(/C=C/Nc1ccc(Br)cc1F)c1ccccc1`, the inhibition is 27.6% (inactive).

In the case of `O=C(/C=C/c1ccccc1)Nc1cccc(C(=O)O)c1`, the inhibition is 96.6% (active). Regarding `COc1ccccc1-n1c(-c2ccccc2)c[n+]2c1CCc1ccccc1-2`, the inhibition is 52.9% (active) and 68.6% (active). Under `Cc1ccc(S(=O)(=O)N(CC(=O)N2CCC(C)CC2)c2ccccc2)cc1` stands -4.7% (inactive); under `C/C(CC(=O)NC(C)(C)C)=N\NC(=O)COc1ccc(C)cc1Br`, -14% (inactive); under `Cc1ccc(C(=O)NC(=S)N2CCN(c3cc(C)ccc3C)CC2)cc1`, 55.1% (active). With `CN(CCOCCOc1ccc(Cl)cc1Br)Cc1ccccc1`, the inhibition was -30.1% (inactive).

`O=C(CCS(=O)(=O)c1cc2c(cc1Cl)NC(=O)CO2)NCc1ccc(F)cc1`: the inhibition was -25.6% (inactive). `COc1ccccc1OCCCCN1CCC(C)CC1`: the inhibition was -6.9% (inactive).

With `COc1ccc(OC)c(-c2csc(NC(=O)C3=NN(c4ccccc4)C(=O)CC3)n2)c1`, the inhibition is -27.4% (inactive).

On to `Cc1ccc2c(N)c(C)ccc2c1`, for which the inhibition was -4.1% (inactive). Turning to `CCC(C(=O)OC(C)C(=O)Nc1ccc(Cl)cn1)c1ccccc1` (configuration not stated), the inhibition is -32.2% (inactive). The same measure for `Cc1ccc(NC(=O)CSc2ncnc3ccccc23)cc1S(=O)(=O)N1CCCCCC1`: 31.7% (inactive); for `O=C(N/N=C/c1ccc(OCc2ccccc2)cc1)c1ccncc1`: -35.1% (inactive); for `CC1Cc2ccccc2N1c1ncnc(N)c1[N+](=O)[O-]` (configuration not stated): 96.2% (active). The same measure for `Cc1nnc(NC(=O)c2nc(S(=O)(=O)Cc3ccccc3C)ncc2Cl)s1`: 41.7% (inactive); for `CCOC(=O)c1ccc(NC(=O)c2cc(C)nn2-c2ccccc2)cc1`: -1.2% (inactive); for `CCn1cc(Br)c(C(=O)Nc2sc3c(c2C(N)=O)CCCC3)n1`: -18.1% (inactive).

Usually inhibition stands for the relative decrease from the control value, in per cent.
